Test results published in PubChem BioAssay (NCATS).
Results filed as inconclusive are left out. Calls of active or inactive are those of the source. Calls come from the whole dose curve; as a rule, active = well fitted inhibition curve with a large enough effect; inconclusive = small, poorly fitted or top-dose-only effect; inactive = flat fitted curve, though single readings scatter.

How the values were obtained:
Test in all cases: qHTS profiling for inhibitors of Plasmodium falciparum proliferation (AID 504749); note: nearly all actives have a fitted effect of over 60% in size
Conditions in all cases: P. falciparum in erythrocytes, SYBR Green DNA, 72 h; series mostly up to 28.7 µM
CP185 = tested on: CP185
Summary of the method: (§1)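 Quantitative HTS: compounds pinned into medium, infected erythrocytes added (0.3% parasitemia, 2.5% hematocrit), 72 h culture at 37 C under 5% CO2. Saponin/Triton lysis with SYBR Green I, overnight RT, then fluorescence read.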

CP191 = tested on: CP191
Summary of the method: as §1

CP192 = tested on: CP192
Summary of the method: as §1

CP201 = tested on: CP201
Summary of the method: as §1

CP203 = tested on: CP203
Summary of the method: as §1

CP211 = tested on: CP211
Summary of the method: as §1

CP268 = tested on: CP268
Summary of the method: as §1

CP291 = tested on: CP291
Summary of the method: as §1

CP297 = tested on: CP297
Summary of the method: as §1

CP305 = tested on: CP305
Summary of the method: as §1

CP315 = tested on: CP315
Summary of the method: as §1

CP325 = tested on: CP325
Summary of the method: as §1

CP329 = tested on: CP329
Summary of the method: as §1

DFO2036 = tested on: DFO2036
Summary of the method: as §1

DIV14 = tested on: DIV14
Summary of the method: as §1

DIV17 = tested on: DIV17
Summary of the method: as §1

DIV30 = tested on: DIV30
Summary of the method: as §1

P94_40 = tested on: P94_40
Summary of the method: as §1

PC26 = tested on: PC26
Summary of the method: as §1

TAB109 = tested on: TAB109
Summary of the method: as §1

Measured: Potency

CN(C)CCCCCCN(C)C
inactive: CP185 | CP191 | CP192 | CP201 | CP203 | CP211 | CP268 | CP291 | CP297 | CP305 | CP315 | CP325 | CP329 | DFO2036 | DIV14 | DIV17 | DIV30 | P94_40 | PC26 | TAB109

S=C1NC=NC2N=CNC12 (stereo not given)
inactive: CP185 | CP191 | DFO2036 | P94_40 | TAB109

Nc1nc(Cl)nc2c1ncn2C1CC(O)C(CO)O1 (stereo not given)
inactive: CP192 | CP201 | CP203 | CP211 | CP268 | CP291 | CP297 | CP305 | CP315 | CP325 | CP329 | DIV14 | DIV17 | DIV30 | PC26

C1OCOCO1
inactive: CP185 | CP191 | CP192 | CP201 | CP203 | CP211 | CP268 | CP291 | CP297 | CP305 | CP315 | CP325 | CP329 | DFO2036 | DIV14 | DIV17 | DIV30 | P94_40 | PC26 | TAB109

CC1(C)S[C@@H]2[C@H](NC(=O)COc3ccccc3)C(=O)N2[C@H]1C(=O)O
inactive: CP185 | CP191 | CP192 | CP201 | CP203 | CP211 | CP268 | CP291 | CP297 | CP305 | CP315 | CP325 | CP329 | DFO2036 | DIV14 | DIV17 | DIV30 | P94_40 | PC26 | TAB109
